According to PubChem BioAssay (NCI):
Compounds without any hit were thinned out: in the full panel of roughly 83,000, 20% have a hit.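 Method: cells in 96-well plates; compound added at one concentration; 48 h incubation; percent growth measured; values under 10 scored active.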 Activity calls are given as the source filed them.

Legend:
Assay in all cases: NCI-60 one-dose screen, 48 h (100 = growth as untreated, 0 = no growth, -100 = all killed)
Conditions in all cases: 10 µM unless noted
HCT-15 colon = test system: HCT-15 colon
HT29 colon = test system: HT29 colon
SNB-75 CNS = test system: SNB-75 CNS
SNB-19 CNS = test system: SNB-19 CNS
U251 CNS = test system: U251 CNS
PC-3 prostate = test system: PC-3 prostate
SK-MEL-5 melanoma = test system: SK-MEL-5 melanoma
UACC-62 melanoma = test system: UACC-62 melanoma
LOX IMVI melanoma = test system: LOX IMVI melanoma
SK-MEL-28 melanoma = test system: SK-MEL-28 melanoma
SK-MEL-2 melanoma = test system: SK-MEL-2 melanoma
EKVX NSCLC = test system: EKVX NSCLC
SN12C renal = test system: SN12C renal
UO-31 renal = test system: UO-31 renal
TK-10 renal = test system: TK-10 renal
ACHN renal = test system: ACHN renal
CAKI-1 renal = test system: CAKI-1 renal
A498 renal = test system: A498 renal
CCRF-CEM leukemia = test system: CCRF-CEM leukemia
MOLT-4 leukemia = test system: MOLT-4 leukemia

Measured: growth

O=C(Nn1c2c(sc1=Nc1ccccc1)C(=O)c1ccccc1C2=O)c1cc2ccc1CCc1ccc(cc1)CC2
inactive: HCT-15 colon 51.3% | HT29 colon 91.8% | SNB-75 CNS 36.3% | SNB-19 CNS 60.7% | U251 CNS 82.6% | PC-3 prostate 66.3% | SK-MEL-5 melanoma 39.7% | UACC-62 melanoma 70.8% | LOX IMVI melanoma 62.2% | SK-MEL-28 melanoma 92.4% | SK-MEL-2 melanoma 75.2% | EKVX NSCLC 70.4% | SN12C renal 70.2% | UO-31 renal 33.6% | TK-10 renal 108% | ACHN renal 42.7% | CAKI-1 renal 32.1% | A498 renal 93.7% | CCRF-CEM leukemia 79.8% | MOLT-4 leukemia 83.3%

O=C(O)/C(=C\c1ccc(Cl)cc1)c1ccc(Cl)cc1
inactive: HCT-15 colon 86.9% | HT29 colon 93.6% | SNB-75 CNS 74.2% | SNB-19 CNS 103% | U251 CNS 91.9% | PC-3 prostate 89.8% | SK-MEL-5 melanoma 96.4% | UACC-62 melanoma 94.3% | LOX IMVI melanoma 95.2% | SK-MEL-28 melanoma 95.9% | SK-MEL-2 melanoma 90.3% | EKVX NSCLC 94.3% | SN12C renal 90.4% | UO-31 renal 77.7% | TK-10 renal 106% | ACHN renal 95.2% | CAKI-1 renal 70.8% | A498 renal 94.9% | CCRF-CEM leukemia 96.5% | MOLT-4 leukemia 50%

O=C1/C(=C/c2ccc(-c3ccc(Br)cc3)o2)SC(=S)N1CCc1ccc(O)cc1
inactive: HCT-15 colon 78.9% | HT29 colon 76.8% | SNB-75 CNS 37.9% | SNB-19 CNS 85.5% | U251 CNS 78.9% | PC-3 prostate 61.3% | SK-MEL-5 melanoma 92.5% | UACC-62 melanoma 49.6% | LOX IMVI melanoma 71.7% | SK-MEL-28 melanoma 103% | EKVX NSCLC 77.2% | SN12C renal 69.6% | UO-31 renal 39.9% | TK-10 renal 87% | ACHN renal 83.9% | CAKI-1 renal 39.1% | A498 renal 64.7% | CCRF-CEM leukemia 21.7% | MOLT-4 leukemia 33.6%
active: SK-MEL-2 melanoma 2.89%

Cn1cc(-c2nc(-c3c[nH]c4ccncc34)cs2)c2ccccc21
active: HCT-15 colon -21.6% | HT29 colon 0.469% | U251 CNS -43.8% | LOX IMVI melanoma -78% | SK-MEL-28 melanoma -79.8% | CCRF-CEM leukemia 0.202%
inactive: SNB-75 CNS 91% | SNB-19 CNS 88.4% | PC-3 prostate 61.5% | SK-MEL-5 melanoma 55.2% | UACC-62 melanoma 94.6% | SK-MEL-2 melanoma 93.1% | EKVX NSCLC 49% | SN12C renal 77.5% | UO-31 renal 57.9% | TK-10 renal 88.3% | ACHN renal 24.7% | CAKI-1 renal 19.8% | A498 renal 85.3% | MOLT-4 leukemia 35.7%

Cn1ccnc1C(=O)C(=O)Nc1ccc(CC(=O)Nc2ccccc2)cc1
inactive: HCT-15 colon 96.9% | HT29 colon 107% | SNB-75 CNS 92.2% | SNB-19 CNS 96.5% | U251 CNS 108% | PC-3 prostate 107% | SK-MEL-5 melanoma 101% | UACC-62 melanoma 95.5% | LOX IMVI melanoma 100% | SK-MEL-28 melanoma 107% | SK-MEL-2 melanoma 123% | EKVX NSCLC 102% | SN12C renal 103% | UO-31 renal 85.7% | TK-10 renal 116% | ACHN renal 107% | CAKI-1 renal 93.3% | A498 renal 103% | CCRF-CEM leukemia 105% | MOLT-4 leukemia 107%

O=C(Cn1c2c(c3ccccc31)CCCC2)Nc1ccc(-c2nc3ccccc3s2)cc1
inactive: HCT-15 colon 101% | HT29 colon 107% | SNB-75 CNS 106% | SNB-19 CNS 100% | U251 CNS 96.9% | PC-3 prostate 94.7% | SK-MEL-5 melanoma 93.6% | UACC-62 melanoma 90.1% | LOX IMVI melanoma 79.9% | SK-MEL-28 melanoma 103% | SK-MEL-2 melanoma 98.6% | EKVX NSCLC 108% | SN12C renal 103% | UO-31 renal 92.6% | TK-10 renal 98.9% | ACHN renal 112% | CAKI-1 renal 100% | A498 renal 94% | CCRF-CEM leukemia 93.2% | MOLT-4 leukemia 98.8%

CC[C@@H](C(=O)[C@@H](C)[C@@H](O)[C@H](C)[C@@H]1O[C@@H]([C@@H](CC)C(=O)NCCc2ccc(F)cc2)CC[C@@H]1C)C1O[C@]2(C=CC(=O)[C@]3(CC[C@@](C)([C@H]4CC[C@](O)(CC)[C@H](C)O4)O3)O2)[C@H](C)C[C@@H]1C (stereo not given in full)
inactive: HCT-15 colon 29.1% | HT29 colon 47.2% | SNB-75 CNS 20.8% | SNB-19 CNS 26.2% | U251 CNS 28.4% | SK-MEL-5 melanoma 24.6% | UACC-62 melanoma 26.7% | LOX IMVI melanoma 52.8% | SK-MEL-28 melanoma 58.2% | SK-MEL-2 melanoma 53% | EKVX NSCLC 29.6% | SN12C renal 37.7% | UO-31 renal 19.2% | TK-10 renal 16.6% | CAKI-1 renal 14.2% | A498 renal 34.6% | CCRF-CEM leukemia 40.1% | MOLT-4 leukemia 19.2%
active: PC-3 prostate 8.72% | ACHN renal 9.48%

CC1=C(CCC(C)N(C)Cc2ccc(OCCCN3CCCC3)cc2)C(C)(C)CCC1 (stereo not given)
inactive: SNB-75 CNS 63.1% | SNB-19 CNS 41.8% | PC-3 prostate 31.8% | EKVX NSCLC 47.4% | SN12C renal 56.9% | UO-31 renal 20.3% | TK-10 renal 49.9% | ACHN renal 36.8% | CAKI-1 renal 49.9% | A498 renal 57.2% | CCRF-CEM leukemia 11.1%
active: HCT-15 colon -14% | HT29 colon -12% | U251 CNS -11.9% | SK-MEL-5 melanoma -93.7% | UACC-62 melanoma -63.9% | LOX IMVI melanoma -81.4% | SK-MEL-28 melanoma -80.6% | SK-MEL-2 melanoma -55.2% | MOLT-4 leukemia -24.2%

Brc1c2c(c(Br)c3ccccc13)CCCC2
inactive: HCT-15 colon 112% | HT29 colon 85.2% | SNB-75 CNS 97.8% | SNB-19 CNS 96.4% | U251 CNS 91.2% | PC-3 prostate 93.6% | SK-MEL-5 melanoma 98.3% | UACC-62 melanoma 84.9% | LOX IMVI melanoma 100% | SK-MEL-28 melanoma 101% | SK-MEL-2 melanoma 93.8% | EKVX NSCLC 97.2% | SN12C renal 94.2% | UO-31 renal 95.2% | TK-10 renal 99.2% | ACHN renal 104% | CAKI-1 renal 99.2% | A498 renal 94.6% | CCRF-CEM leukemia 96.5% | MOLT-4 leukemia 95.8%

COC(=O)c1c2c(c[n+]([O-])c1C)C(=O)C(NCc1ccccc1)=CC2=O
inactive: TK-10 renal 39%
active: HCT-15 colon -60.1% | HT29 colon -0.488% | SNB-75 CNS -97.9% | SNB-19 CNS -23.8% | U251 CNS -57.4% | PC-3 prostate -11.1% | SK-MEL-5 melanoma -97% | UACC-62 melanoma -78.5% | LOX IMVI melanoma -30.1% | SK-MEL-28 melanoma -29.3% | SK-MEL-2 melanoma -44.4% | EKVX NSCLC -45.1% | SN12C renal -78.9% | UO-31 renal -14.8% | ACHN renal -18.4% | CAKI-1 renal 3.84% | A498 renal -4.89% | CCRF-CEM leukemia 2.92% | MOLT-4 leukemia -29.4%

Cc1c(-n2nnc(-c3nc4ccccc4s3)c2N)c(=O)n(-c2ccccc2)n1C
inactive: HCT-15 colon 98.3% | HT29 colon 100% | SNB-75 CNS 83.1% | SNB-19 CNS 99.9% | U251 CNS 101% | PC-3 prostate 98.2% | SK-MEL-5 melanoma 99.6% | UACC-62 melanoma 93.3% | LOX IMVI melanoma 93.1% | SK-MEL-28 melanoma 111% | SK-MEL-2 melanoma 107% | EKVX NSCLC 101% | SN12C renal 108% | UO-31 renal 73.9% | TK-10 renal 109% | ACHN renal 100% | CAKI-1 renal 87% | A498 renal 112% | CCRF-CEM leukemia 107% | MOLT-4 leukemia 98.3%

CCCC(O)Cn1ncc(C(=O)OCC)c1NC(=O)NCc1ccccc1F (stereo not given)
inactive: HCT-15 colon 105% | HT29 colon 81.1% | SNB-75 CNS 98.9% | SNB-19 CNS 102% | U251 CNS 93.8% | PC-3 prostate 93.4% | SK-MEL-5 melanoma 93.2% | UACC-62 melanoma 86.3% | LOX IMVI melanoma 93.9% | SK-MEL-28 melanoma 110% | SK-MEL-2 melanoma 74.3% | EKVX NSCLC 95.7% | SN12C renal 96.8% | UO-31 renal 74.2% | TK-10 renal 99.1% | ACHN renal 107% | CAKI-1 renal 80.1% | A498 renal 90.7% | CCRF-CEM leukemia 76.3% | MOLT-4 leukemia 71%

CCOC(=O)CSc1ncnc2c1c(-c1ccccc1)c(-c1ccccc1)n2-c1ccc(C)cc1
inactive: HCT-15 colon 106% | HT29 colon 63.9% | SNB-75 CNS 87.8% | SNB-19 CNS 63.4% | U251 CNS 49.1% | PC-3 prostate 51.9% | SK-MEL-5 melanoma 44.9% | UACC-62 melanoma 57.1% | LOX IMVI melanoma 78.4% | SK-MEL-28 melanoma 87.6% | SK-MEL-2 melanoma 82.4% | EKVX NSCLC 43.9% | SN12C renal 64.3% | UO-31 renal 73.4% | TK-10 renal 78.5% | ACHN renal 90.7% | CAKI-1 renal 75.6% | A498 renal 75.2% | CCRF-CEM leukemia 67% | MOLT-4 leukemia 67.4%

C#CCOc1cccc(Nc2ncnc3ccc(NC(=O)CCl)cc23)c1
inactive: SNB-75 CNS 28%
active: HCT-15 colon -41.6% | HT29 colon -78.6% | SNB-19 CNS -23.7% | U251 CNS -60.7% | PC-3 prostate -59.3% | SK-MEL-5 melanoma -92.8% | UACC-62 melanoma -67.5% | LOX IMVI melanoma -75.4% | SK-MEL-28 melanoma -17.2% | SK-MEL-2 melanoma -47.9% | EKVX NSCLC -45.2% | SN12C renal -24.7% | UO-31 renal -87.8% | TK-10 renal -60.8% | ACHN renal -80.8% | CAKI-1 renal 1.72% | A498 renal -2.12% | CCRF-CEM leukemia -56.9% | MOLT-4 leukemia -25.1%

CC(C)(C)n1cc(-c2ccnc(NCCCNS(=O)(=O)c3ccc(F)cc3)c2)c(-c2cccc(F)c2)n1
inactive: SNB-75 CNS 85% | SNB-19 CNS 72.7% | U251 CNS 45.5% | PC-3 prostate 46.1% | SK-MEL-5 melanoma 33.7% | UACC-62 melanoma 72.7% | LOX IMVI melanoma 33.7% | SK-MEL-28 melanoma 82.4% | SK-MEL-2 melanoma 88.4% | EKVX NSCLC 57.3% | SN12C renal 66.5% | UO-31 renal 50.3% | TK-10 renal 97.7% | ACHN renal 61.4% | CAKI-1 renal 53.6% | A498 renal 70.2% | CCRF-CEM leukemia 49.1% | MOLT-4 leukemia 41.7%
active: HCT-15 colon 5.18% | HT29 colon 6.93%
